Test results published in paper PMC7862700, “An all-to-all approach to the identification of sequence-specific readers for epigenetic DNA modifications on cytosine”.

Key:
Assay in all cases: DAPPL (digital affinity profiling via proximity ligation, sequencing); 10 mM Tris-HCl pH 7.5, 50 mM NaCl, 1 mM DTT, 4% glycerol, room temperature, 30 min; GST-TFs on glutathione beads, 16-mer random dsDNA library, 0.1% formaldehyde crosslink after washing; high values mean tight binding
Conditions in all cases: protein: recombinant; tags: N-terminal GST; dsDNA, one strand shown
[1] = molecular target: ETV1 (Homo sapiens, UniProt P50549 1-477)
Chain of ETV1 (P50549 whole entry, the tested form may be a part): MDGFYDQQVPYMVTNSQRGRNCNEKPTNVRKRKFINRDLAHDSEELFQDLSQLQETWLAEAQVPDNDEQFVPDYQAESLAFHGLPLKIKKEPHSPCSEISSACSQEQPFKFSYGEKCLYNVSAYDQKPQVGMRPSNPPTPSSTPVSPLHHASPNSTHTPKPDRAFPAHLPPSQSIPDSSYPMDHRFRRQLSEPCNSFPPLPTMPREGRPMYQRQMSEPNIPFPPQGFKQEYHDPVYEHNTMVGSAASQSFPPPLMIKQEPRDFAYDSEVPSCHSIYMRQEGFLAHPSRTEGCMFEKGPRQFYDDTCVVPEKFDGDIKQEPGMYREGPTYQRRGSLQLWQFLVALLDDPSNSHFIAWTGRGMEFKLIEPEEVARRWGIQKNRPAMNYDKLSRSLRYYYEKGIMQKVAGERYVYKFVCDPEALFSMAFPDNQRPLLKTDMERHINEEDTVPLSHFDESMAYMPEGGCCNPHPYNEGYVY
In short: (§1)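 Human transcription factors carrying a GST fusion were produced in yeast, bound to glutathione beads, tagged with DNA barcodes and pooled together with a tag-only sample. Each pool was held with 200 nmole of a random double-stranded 16-mer DNA library in Tris/NaCl/DTT/glycerol buffer for 30 min at room temperature, then washed, crosslinked in 0.1% formaldehyde, proximity-ligated with BsaI/T4 ligase (1 h, 37 °C), PCR-amplified and sequenced on an Illumina NextSeq500. Binding signal is the read frequency of each hexamer for a given factor divided by its frequency in the tag-only sample.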

[2] = molecular target: T1, ERF (Homo sapiens, UniProt P50548 1-548)
T1 sequence: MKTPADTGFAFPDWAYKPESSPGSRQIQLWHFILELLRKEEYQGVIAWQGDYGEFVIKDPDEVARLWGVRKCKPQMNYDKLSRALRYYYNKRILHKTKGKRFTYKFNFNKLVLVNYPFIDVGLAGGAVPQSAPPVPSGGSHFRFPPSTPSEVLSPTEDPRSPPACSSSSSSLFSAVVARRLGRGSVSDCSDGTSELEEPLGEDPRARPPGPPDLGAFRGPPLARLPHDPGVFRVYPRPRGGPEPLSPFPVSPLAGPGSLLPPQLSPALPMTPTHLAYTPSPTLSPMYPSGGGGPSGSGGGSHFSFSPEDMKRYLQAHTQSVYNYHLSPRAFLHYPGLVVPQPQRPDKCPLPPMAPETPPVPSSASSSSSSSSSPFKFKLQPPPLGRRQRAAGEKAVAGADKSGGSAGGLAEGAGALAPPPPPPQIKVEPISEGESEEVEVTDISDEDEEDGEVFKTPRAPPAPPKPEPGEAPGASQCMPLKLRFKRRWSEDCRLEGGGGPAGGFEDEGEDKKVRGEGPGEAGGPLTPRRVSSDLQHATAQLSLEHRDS
In short: as §1

[3] = molecular target: T2, ETV3L (Homo sapiens, UniProt Q6ZN32 1-361)
T2 sequence: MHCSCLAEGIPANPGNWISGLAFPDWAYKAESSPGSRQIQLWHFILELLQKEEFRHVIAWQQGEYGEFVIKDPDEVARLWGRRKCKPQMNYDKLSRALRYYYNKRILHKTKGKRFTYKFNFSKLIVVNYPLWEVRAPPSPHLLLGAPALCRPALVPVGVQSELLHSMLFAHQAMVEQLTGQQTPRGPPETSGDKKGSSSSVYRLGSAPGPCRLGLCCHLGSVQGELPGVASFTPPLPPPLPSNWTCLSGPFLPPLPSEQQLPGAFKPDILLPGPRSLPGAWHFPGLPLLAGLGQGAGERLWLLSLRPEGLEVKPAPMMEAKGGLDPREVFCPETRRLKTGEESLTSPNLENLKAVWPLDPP
In short: as §1

[4] = molecular target: T3, ETS2 (Homo sapiens, UniProt P15036 1-469)
T3 sequence: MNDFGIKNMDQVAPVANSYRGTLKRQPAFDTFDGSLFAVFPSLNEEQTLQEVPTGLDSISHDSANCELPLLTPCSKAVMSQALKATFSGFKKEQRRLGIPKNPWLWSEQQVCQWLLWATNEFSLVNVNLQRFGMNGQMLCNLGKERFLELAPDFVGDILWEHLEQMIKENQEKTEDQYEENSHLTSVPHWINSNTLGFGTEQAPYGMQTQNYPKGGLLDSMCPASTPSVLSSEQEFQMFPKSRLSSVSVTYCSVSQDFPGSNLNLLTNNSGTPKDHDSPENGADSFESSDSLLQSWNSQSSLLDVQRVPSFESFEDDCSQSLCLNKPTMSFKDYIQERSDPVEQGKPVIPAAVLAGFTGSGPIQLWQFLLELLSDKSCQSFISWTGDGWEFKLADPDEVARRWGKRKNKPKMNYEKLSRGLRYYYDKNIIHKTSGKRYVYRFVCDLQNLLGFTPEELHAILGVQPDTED
In short: as §1

[5] = molecular target: T4, SPDEF (Homo sapiens, UniProt O95238 1-335)
T4 sequence: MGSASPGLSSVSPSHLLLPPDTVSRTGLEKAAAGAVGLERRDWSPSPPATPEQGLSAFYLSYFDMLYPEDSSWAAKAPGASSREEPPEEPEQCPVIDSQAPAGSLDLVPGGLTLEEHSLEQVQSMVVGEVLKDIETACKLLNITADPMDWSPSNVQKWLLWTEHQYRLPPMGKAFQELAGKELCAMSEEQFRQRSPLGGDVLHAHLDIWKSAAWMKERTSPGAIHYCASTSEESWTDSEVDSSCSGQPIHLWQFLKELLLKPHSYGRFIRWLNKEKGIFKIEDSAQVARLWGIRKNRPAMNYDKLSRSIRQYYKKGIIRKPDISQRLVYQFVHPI
In short: as §1

[6] = molecular target: T5, ETV7 (Homo sapiens, UniProt Q9Y603 1-341)
T5 sequence: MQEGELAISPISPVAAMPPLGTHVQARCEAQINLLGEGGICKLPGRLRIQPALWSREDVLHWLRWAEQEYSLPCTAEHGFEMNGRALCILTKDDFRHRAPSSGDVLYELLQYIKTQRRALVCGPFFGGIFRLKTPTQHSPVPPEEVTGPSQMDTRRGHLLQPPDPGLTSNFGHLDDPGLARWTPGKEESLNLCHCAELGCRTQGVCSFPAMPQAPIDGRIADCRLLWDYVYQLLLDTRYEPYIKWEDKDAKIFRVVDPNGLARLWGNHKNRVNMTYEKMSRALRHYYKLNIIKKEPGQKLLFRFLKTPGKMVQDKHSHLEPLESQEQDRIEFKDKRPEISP
In short: as §1

[7] = molecular target: T6, ELF5 (Homo sapiens, UniProt Q9UKW6-2 1-255)
T6 sequence: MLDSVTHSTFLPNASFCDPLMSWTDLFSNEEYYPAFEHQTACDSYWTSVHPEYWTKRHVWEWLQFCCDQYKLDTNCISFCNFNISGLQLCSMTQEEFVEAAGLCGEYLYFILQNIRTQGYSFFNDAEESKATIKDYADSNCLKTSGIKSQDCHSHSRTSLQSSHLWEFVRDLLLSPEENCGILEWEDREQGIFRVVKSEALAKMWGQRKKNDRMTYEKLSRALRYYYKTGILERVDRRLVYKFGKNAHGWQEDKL
In short: as §1

[8] = molecular target: T7, ETV3 (Homo sapiens, UniProt P41162-2 1-143)
T7 sequence: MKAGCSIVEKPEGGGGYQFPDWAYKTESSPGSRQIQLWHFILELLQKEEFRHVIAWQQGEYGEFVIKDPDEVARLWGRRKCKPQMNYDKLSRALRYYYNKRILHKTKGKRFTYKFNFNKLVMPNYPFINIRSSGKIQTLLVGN
In short: as §1

[9] = molecular target: ETV6 (Homo sapiens, UniProt P41212 1-452)
Chain of ETV6 (P41212 whole entry): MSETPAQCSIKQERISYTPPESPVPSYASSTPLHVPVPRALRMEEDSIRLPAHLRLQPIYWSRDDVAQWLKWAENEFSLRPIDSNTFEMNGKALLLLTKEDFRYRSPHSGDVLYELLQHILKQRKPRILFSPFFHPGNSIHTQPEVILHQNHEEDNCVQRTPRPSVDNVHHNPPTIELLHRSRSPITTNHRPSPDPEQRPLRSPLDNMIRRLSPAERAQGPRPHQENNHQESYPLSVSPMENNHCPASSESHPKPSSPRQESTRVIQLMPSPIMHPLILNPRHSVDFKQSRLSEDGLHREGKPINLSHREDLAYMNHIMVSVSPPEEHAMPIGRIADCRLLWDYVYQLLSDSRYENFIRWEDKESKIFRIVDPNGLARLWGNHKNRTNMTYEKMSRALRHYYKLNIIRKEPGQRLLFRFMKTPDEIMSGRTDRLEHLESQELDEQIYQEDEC
In short: as §1

## TTCGCT
[1]
  binding signal: 1.27 fold enrichment (6-mer frequency, TF over GST control)
[2]
  binding signal: 1.4 fold enrichment (6-mer frequency, TF over GST control)
[3]
  binding signal: 1.24 fold enrichment (6-mer frequency, TF over GST control)
[4]
  binding signal: 1.3 fold enrichment (6-mer frequency, TF over GST control)
[5]
  binding signal: 1.2 fold enrichment (6-mer frequency, TF over GST control)
[6]
  binding signal: 1.34 fold enrichment (6-mer frequency, TF over GST control)
[7]
  binding signal: 1.23 fold enrichment (6-mer frequency, TF over GST control)
[8]
  binding signal: 1.23 fold enrichment (6-mer frequency, TF over GST control)
[9]
  binding signal: 1.23 fold enrichment (6-mer frequency, TF over GST control)
